The source of these data is PubChem BioAssay (EPA / NIEHS).

Test [1] can be described thus: ATG_M_32_CIS: Attagene CIS-FACTORIAL HepG2 Assay for M32 Transcription Factor (Internal Marker) (AID 2282949).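 Further: background control marker of the multiplexed CIS panel rather than a real target.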 The note with it: HepG2 Attagene cis-factorial M32 reporter, mRNA; actives raise or lower the signal. A digest of the protocol:
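Following 24 h chemical exposure of HepG2 cells transiently expressing cis-promoter reporter constructs, reporter transcript levels were determined by RT-PCR with fluorescent labelling and capillary electrophoresis, then fitted bidirectionally against DMSO.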

Test [2] can be described thus: ATG_M_06_CIS: Attagene CIS-FACTORIAL HepG2 Assay for M06 Transcription Factor (Internal Marker) (AID 2282950). To be noted: HepG2 Attagene CIS-FACTORIAL M06 internal marker reporter; actives raise or lower the signal. A digest of the protocol: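 Cells (HepG2, transiently carrying cis-driven reporter units) receive chemical for 24 h before RNA isolation. Reporter cDNA is PCR-amplified, FAM-labelled by primer extension, HpaI-digested and sized on a capillary analyser.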

In test [3] the target is Hypoxia-inducible factor 1-alpha (Homo sapiens) (UniProt Q16665). As to the kind of experiment: ATG_HIF1a_CIS: Attagene CIS-FACTORIAL HepG2 Assay for human Hypoxia Inducible Factor 1 (HIF1A) (AID 2282951). The note with it: HepG2 Attagene cis-factorial HIF1a reporter transcription; actives raise or lower the signal. An outline of the steps: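 Fluorescence intensity of capillary-separated, 6-FAM-labelled reporter amplicons gives mRNA induction in HepG2 cells carrying transfected cis-promoter reporter units; cells exposed 24 h, responses fitted up or down from DMSO.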
Hypoxia-inducible factor 1-alpha (Homo sapiens), sequence (Q16665 whole entry, looked up): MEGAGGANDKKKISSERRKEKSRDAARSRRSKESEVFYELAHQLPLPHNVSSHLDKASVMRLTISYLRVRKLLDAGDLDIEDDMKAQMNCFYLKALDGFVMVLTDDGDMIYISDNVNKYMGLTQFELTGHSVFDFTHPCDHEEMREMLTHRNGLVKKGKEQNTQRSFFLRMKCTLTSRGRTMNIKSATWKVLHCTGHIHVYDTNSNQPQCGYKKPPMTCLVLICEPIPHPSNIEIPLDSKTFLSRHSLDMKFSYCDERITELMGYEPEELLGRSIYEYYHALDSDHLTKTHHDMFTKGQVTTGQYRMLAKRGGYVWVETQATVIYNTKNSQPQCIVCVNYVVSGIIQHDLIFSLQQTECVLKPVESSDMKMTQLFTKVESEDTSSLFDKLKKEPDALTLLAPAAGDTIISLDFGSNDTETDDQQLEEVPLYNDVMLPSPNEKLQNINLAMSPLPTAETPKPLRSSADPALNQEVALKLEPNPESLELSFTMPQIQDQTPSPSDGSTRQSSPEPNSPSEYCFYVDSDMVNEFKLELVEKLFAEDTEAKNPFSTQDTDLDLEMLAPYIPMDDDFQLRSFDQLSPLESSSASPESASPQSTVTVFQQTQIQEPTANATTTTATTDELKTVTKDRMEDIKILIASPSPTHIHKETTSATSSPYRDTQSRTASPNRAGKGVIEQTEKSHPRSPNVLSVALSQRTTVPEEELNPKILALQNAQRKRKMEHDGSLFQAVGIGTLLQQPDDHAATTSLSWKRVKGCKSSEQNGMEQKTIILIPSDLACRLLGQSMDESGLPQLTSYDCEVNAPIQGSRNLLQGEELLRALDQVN

In test [4] the target is Hepatocyte nuclear factor 6 (Homo sapiens) (UniProt Q9UBC0). Nature of the test: ATG_HNF6_CIS: Attagene CIS-FACTORIAL HepG2 Assay for human Hepatocyte Nuclear Factor 6 (HNF6) (AID 2282952). To be noted: HepG2 Attagene cis-factorial HNF6 reporter transcription; actives raise or lower the signal. An outline of the steps:
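HepG2 cells transiently transfected with cis-element-driven multiple reporter transcription units, dosed 24 h; reporter mRNA quantified by RT-PCR, FAM primer extension, HpaI digestion and capillary electrophoresis; bidirectional fit versus DMSO baseline.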

Test [5] deals with Heat shock factor protein 1 (Homo sapiens) (UniProt Q00613). As to the kind of experiment: ATG_HSE_CIS: Attagene CIS-FACTORIAL HepG2 Assay for human Heat Shock Transcription Factor 1 (HSE) (AID 2282953). The note with it: HepG2 HSE cis-reporter, Attagene RNA transcription; actives raise or lower the signal. A digest of the protocol: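 Liver-derived HepG2 cells carry transiently introduced multiple reporter units governed by cis promoters. Reporter RNA measured 24 h post-dose through reverse transcription, PCR amplification, fluorescent labelling and capillary electrophoresis, normalised to DMSO.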
Heat shock factor protein 1 (Homo sapiens), sequence (Q00613 whole entry, looked up): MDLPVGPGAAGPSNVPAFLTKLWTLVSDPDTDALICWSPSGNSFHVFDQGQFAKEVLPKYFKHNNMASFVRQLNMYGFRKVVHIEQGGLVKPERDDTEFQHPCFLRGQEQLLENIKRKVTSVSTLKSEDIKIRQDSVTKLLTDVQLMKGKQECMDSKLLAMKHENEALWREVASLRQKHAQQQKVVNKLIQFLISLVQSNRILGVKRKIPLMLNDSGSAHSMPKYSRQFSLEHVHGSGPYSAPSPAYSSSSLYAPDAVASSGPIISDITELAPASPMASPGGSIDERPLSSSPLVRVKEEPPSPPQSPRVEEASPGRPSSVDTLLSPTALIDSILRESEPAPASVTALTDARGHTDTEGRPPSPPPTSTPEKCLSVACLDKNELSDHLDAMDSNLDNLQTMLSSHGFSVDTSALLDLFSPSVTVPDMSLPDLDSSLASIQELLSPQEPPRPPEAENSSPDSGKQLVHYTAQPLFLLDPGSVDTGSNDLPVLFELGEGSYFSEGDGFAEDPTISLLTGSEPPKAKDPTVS

A short description of test [6]: ATG_MRE_CIS: Attagene CIS-FACTORIAL HepG2 Assay for human Metal Responsive Element (MRE) (AID 2282954). The note with it: HepG2 MRE cis-reporter transcription, Attagene multiplex; actives raise or lower the signal. A digest of the protocol: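 HepG2 cells transiently transfected with multiple cis-element reporter units measure endogenous MTF1-driven transcription. After 24 h compound exposure, reporter mRNA is quantified by RT-PCR with 6-FAM labelling, HpaI digestion and capillary electrophoresis; bidirectional fits versus DMSO.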

Test [7] can be described thus: ATG_PBREM_CIS: Attagene CIS-FACTORIAL HepG2 Assay for human Phenobarbital-responsive Enhancer Module (PBREM) (AID 2282955). To be noted: HepG2 PBREM cis-reporter, Attagene multiplexed transcription; actives raise or lower the signal. An outline of the steps: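 Cells were transfected with cis-element reporter units and treated for 24 h, after which RNA was extracted and reporter transcripts measured by RT-PCR and capillary electrophoresis.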

The target of test [8] is Paired box protein Pax-6 (Homo sapiens) (UniProt P26367). Nature of the test: ATG_Pax6_CIS: Attagene CIS-FACTORIAL HepG2 Assay for human Paired Box 6 (PAX6) (AID 2282956). To be noted: HepG2 CIS-FACTORIAL PAX6 reporter transcription, RNA readout; actives raise or lower the signal. A digest of the protocol: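 Multiplexed cis-reporter HepG2 system; 24 h treatment; reporter mRNA read by RT-PCR/CE fluorescence; bidirectional fit vs DMSO.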
Paired box protein Pax-6 (Homo sapiens), sequence (P26367 whole entry, looked up): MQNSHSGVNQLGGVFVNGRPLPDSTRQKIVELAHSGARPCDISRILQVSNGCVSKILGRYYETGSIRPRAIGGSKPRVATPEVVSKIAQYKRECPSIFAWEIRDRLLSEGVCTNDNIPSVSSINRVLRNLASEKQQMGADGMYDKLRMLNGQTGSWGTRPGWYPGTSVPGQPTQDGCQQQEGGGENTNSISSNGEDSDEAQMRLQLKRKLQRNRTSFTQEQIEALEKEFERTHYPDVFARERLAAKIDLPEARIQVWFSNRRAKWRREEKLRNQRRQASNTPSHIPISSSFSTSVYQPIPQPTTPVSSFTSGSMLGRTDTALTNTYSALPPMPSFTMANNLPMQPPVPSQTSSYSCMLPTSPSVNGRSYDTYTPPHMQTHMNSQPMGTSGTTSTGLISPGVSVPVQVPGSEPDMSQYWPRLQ

The nature of test [9]: ATG_PXRE_CIS: Attagene CIS-FACTORIAL HepG2 Assay for human Pregnane X Receptor Element (PXRE) (AID 2282957). The note with it: HepG2 Attagene CIS-FACTORIAL PXRE reporter, mRNA; actives raise or lower the signal. A digest of the protocol: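 HepG2 cells transiently transfected with cis-regulated multiple reporter transcription units; endogenous factor activity measured as reporter mRNA 24 h after dosing. RT-PCR, fluorescent primer extension, HpaI digestion, capillary electrophoresis; bidirectional fit versus DMSO baseline.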

Test [10] can be described thus: ATG_PPRE_CIS: Attagene CIS-FACTORIAL HepG2 Assay for human Peroxisome Proliferator-activated Response Element (PPRE) (AID 2282958). The note with it: HepG2 PPRE cis-element reporter, Attagene transcription factor profiling; actives raise or lower the signal. An outline of the steps:
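In this cell-based multiplex, a PPRE cis element drives a reporter sequence in transiently transfected HepG2 cells. Following 24 h treatment, labeled cDNA amplicons are sized and quantified by capillary electrophoresis, with DMSO defining baseline.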

Test [11] can be described thus: ATG_RORE_CIS: Attagene CIS-FACTORIAL HepG2 Assay for human RAR-related Orphan Receptor Element (RORE) (AID 2282959). To be noted: HepG2 Attagene cis-factorial RORE reporter, mRNA; actives raise or lower the signal. An outline of the steps:
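Endogenous factor activity at a cis response element is read as reporter transcript levels in HepG2 cells, 24 h post-dose. Transcripts are quantified by RT-PCR with capillary electrophoresis, and data fitted in both directions against DMSO.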

The nature of test [12]: ATG_Sox_CIS: Attagene CIS-FACTORIAL HepG2 Assay for human SRY-box transcription factor (SOX) (AID 2282960). To be noted: HepG2 Attagene cis-factorial SOX reporter, mRNA; actives raise or lower the signal. A digest of the protocol: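 Measures mRNA induction of a SOX1-associated reporter in HepG2 after 24 h dosing. Fluorescently labelled RT-PCR fragments are separated by capillary electrophoresis, and gain or loss relative to DMSO control is fitted.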

For test [13], the target named is Transcription factor Sp1 (Homo sapiens) (UniProt P08047). As to the kind of experiment: ATG_Sp1_CIS: Attagene CIS-FACTORIAL HepG2 Assay for human Specificity Protein 1 (Sp1) (AID 2282961). The note with it: HepG2 Sp1 cis-reporter transcription, actives raise or lower the signal. A digest of the protocol: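 Cells: HepG2, transiently transfected with cis-regulated multiplexed reporters. Exposure: 24 h. Detection: reporter transcripts amplified, fluorescently labeled, restriction-digested and sized by capillary electrophoresis. Analysis: bidirectional fit relative to DMSO.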
Transcription factor Sp1 (Homo sapiens), sequence (P08047 whole entry, looked up): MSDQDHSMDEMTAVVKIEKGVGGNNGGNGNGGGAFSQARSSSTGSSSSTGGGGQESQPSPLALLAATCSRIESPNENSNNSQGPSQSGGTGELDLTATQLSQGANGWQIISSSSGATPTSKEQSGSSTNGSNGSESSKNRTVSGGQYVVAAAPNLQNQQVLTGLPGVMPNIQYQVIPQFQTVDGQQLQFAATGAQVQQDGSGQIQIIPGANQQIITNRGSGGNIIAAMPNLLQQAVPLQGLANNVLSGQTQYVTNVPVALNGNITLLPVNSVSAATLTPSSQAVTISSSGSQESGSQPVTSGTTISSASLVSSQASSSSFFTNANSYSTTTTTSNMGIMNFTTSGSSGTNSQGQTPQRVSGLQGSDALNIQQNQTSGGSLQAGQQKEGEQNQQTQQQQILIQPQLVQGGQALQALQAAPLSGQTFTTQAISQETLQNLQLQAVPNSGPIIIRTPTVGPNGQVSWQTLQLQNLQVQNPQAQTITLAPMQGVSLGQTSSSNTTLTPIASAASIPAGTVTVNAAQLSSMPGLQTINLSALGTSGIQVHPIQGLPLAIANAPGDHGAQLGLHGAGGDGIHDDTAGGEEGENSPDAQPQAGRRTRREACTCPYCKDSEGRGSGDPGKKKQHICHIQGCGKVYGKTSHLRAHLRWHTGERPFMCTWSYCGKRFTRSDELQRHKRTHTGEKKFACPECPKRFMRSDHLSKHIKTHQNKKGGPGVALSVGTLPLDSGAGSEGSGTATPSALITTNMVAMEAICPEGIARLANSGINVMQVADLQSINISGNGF

A short description of test [14]: ATG_SREBP_CIS: Attagene CIS-FACTORIAL HepG2 Assay for human Sterol Regulatory Element Binding (SREBP) (AID 2282962). To be noted: HepG2 Attagene cis-factorial SREBP reporter, mRNA; actives raise or lower the signal. A digest of the protocol:
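mRNA induction of transfected cis-promoter reporters in HepG2 cells, 24 h post-dose. Detection: RT-PCR with 6-FAM-labelled products, HpaI digest, capillary electrophoresis. DMSO served as negative control and baseline.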

Test [15] has as its target Signal transducer and activator of transcription 3 (Homo sapiens) (UniProt P40763). As to the kind of experiment: ATG_STAT3_CIS: Attagene CIS-FACTORIAL HepG2 Assay for human Signal Transducer and Activator of Transcription 3 (STAT3) (AID 2282963). To be noted: HepG2, Attagene cis-factorial STAT3 reporter transcription; actives raise or lower the signal. A digest of the protocol: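 HepG2 cells transiently transfected with cis-element-driven multiple reporter transcription units; after 24 h chemical exposure, reporter mRNA measured by RT-PCR, 6-FAM primer-extension labelling, HpaI digestion and capillary electrophoresis. Bidirectional fitting versus DMSO baseline.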

A short description of test [16]: ATG_TA_CIS: Attagene CIS-FACTORIAL HepG2 Assay for human TA Basal Promoter (AID 2282964). The note with it: HepG2 Attagene CIS-factorial TA basal promoter reporter; actives raise or lower the signal. An outline of the steps:
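Background internal-marker endpoint from a 52-component HepG2 cis-reporter panel. Cells treated 24 h; reporter transcripts quantified via RT-PCR and CE fluorescence against DMSO baseline.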

A short description of test [17]: ATG_TCF_b_cat_CIS: Attagene CIS-FACTORIAL HepG2 Assay for human T-Cell-Factor with beta-catenin (TCF/b-cat) (AID 2282965). The note with it: HepG2 TCF/beta-catenin cis-reporter transcription, actives raise or lower the signal. An outline of the steps: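 HepG2 cells transiently transfected with multiple cis-promoter-regulated reporter transcription units, so endogenous transcription factor activity is measured. Reporter mRNA read 24 hours after dosing by RT-PCR, fluorescent labelling and capillary electrophoresis; bidirectional fitting against DMSO.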

A short description of test [18]: ATG_TAL_CIS: Attagene CIS-FACTORIAL HepG2 Assay for human TAL Basal Promoter (AID 2282966).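 Further: background control endpoint measuring basal TAL promoter reporter mRNA not a specific factor.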 To be noted: HepG2 Attagene cis-factorial TAL promoter reporter; actives raise or lower the signal. An outline of the steps: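 HepG2 cells were transiently transfected with promoter-driven multiplexed reporter units and dosed for 24 h. Reporter mRNA was measured by RT-PCR with capillary electrophoresis fluorescence; bidirectional fits used DMSO as baseline, serving as a background control.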

Test [19] is described as follows: ATG_VDRE_CIS: Attagene CIS-FACTORIAL HepG2 Assay for human Vitamin D Receptor Element (VDRE) (AID 2282968). To be noted: HepG2 VDRE cis-reporter transcription, actives raise or lower the signal. An outline of the steps: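 HepG2 cells transiently transfected with cis-element reporter units, dosed 24 h; reporter mRNA measured by RT-PCR, 6-FAM labeling, HpaI digestion and capillary electrophoresis. Activity fitted bidirectionally against DMSO baseline.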

Test [20] in a line: ATG_TGFb_CIS: Attagene CIS-FACTORIAL HepG2 Assay for human Transforming Growth Factor (TGF) (AID 2282967). The note with it: HepG2 Attagene CIS TGFb reporter, mRNA transcription; actives raise or lower the signal. An outline of the steps: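 Liver HepG2 line, cis-factorial reporter panel, 24 h dosing. Quantitation: RT-PCR products labeled with 6-FAM, cut with HpaI, resolved by capillary electrophoresis; DMSO-referenced bidirectional analysis.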

Calls of active or inactive are those of the source. How the source made its calls: active means hit-call score of the fitted dose curve at least 0.9, where 1 is the maximum; inactive means score below 0.9.

Signal transducer and activator of transcription 3 (Homo sapiens), sequence (P40763 whole entry, looked up): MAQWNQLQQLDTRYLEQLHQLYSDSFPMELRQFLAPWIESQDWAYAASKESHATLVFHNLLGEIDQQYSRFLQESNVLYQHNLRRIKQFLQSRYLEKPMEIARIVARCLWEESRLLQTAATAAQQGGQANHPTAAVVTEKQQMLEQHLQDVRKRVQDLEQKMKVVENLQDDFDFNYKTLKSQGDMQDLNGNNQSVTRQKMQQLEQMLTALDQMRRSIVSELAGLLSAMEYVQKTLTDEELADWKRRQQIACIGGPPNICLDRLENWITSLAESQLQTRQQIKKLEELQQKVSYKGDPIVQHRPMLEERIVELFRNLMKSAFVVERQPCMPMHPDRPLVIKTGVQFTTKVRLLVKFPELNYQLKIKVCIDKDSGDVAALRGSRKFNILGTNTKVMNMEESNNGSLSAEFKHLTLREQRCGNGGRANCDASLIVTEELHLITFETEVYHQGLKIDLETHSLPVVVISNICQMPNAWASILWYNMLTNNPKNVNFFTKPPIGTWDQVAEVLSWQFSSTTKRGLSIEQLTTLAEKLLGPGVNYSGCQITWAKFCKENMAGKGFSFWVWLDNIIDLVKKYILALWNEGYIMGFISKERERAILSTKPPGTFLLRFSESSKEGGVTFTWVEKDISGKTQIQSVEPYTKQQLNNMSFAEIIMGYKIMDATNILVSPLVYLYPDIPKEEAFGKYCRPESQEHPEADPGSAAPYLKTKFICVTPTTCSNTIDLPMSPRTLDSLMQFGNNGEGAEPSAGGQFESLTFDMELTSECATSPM
Hepatocyte nuclear factor 6 (Homo sapiens), sequence (Q9UBC0 whole entry, looked up): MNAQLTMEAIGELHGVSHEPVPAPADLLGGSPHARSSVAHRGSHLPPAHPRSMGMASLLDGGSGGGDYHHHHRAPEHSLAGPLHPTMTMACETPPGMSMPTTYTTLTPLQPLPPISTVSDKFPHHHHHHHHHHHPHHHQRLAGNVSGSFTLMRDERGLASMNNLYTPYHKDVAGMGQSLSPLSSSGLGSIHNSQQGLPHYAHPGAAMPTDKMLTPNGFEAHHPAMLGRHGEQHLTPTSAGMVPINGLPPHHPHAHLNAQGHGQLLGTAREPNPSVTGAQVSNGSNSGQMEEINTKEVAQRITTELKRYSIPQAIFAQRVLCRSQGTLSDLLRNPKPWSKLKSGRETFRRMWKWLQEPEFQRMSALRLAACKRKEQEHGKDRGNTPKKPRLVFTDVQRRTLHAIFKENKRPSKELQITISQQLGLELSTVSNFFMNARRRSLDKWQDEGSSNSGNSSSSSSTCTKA

For the compound `N#CCC#N`, the compound was called inactive in test [1], in test [2], in [3], in test [4], in test [5] and in [6]. Further, the result in test [7], in test [8], in test [9], in test [10], in [11] and in test [12] was inactive. Also, the result in test [13], in [14], in test [15], in test [16], in test [17] and in [18] was inactive. Further, in test [19], the outcome was inactive.
With `Cc1ccc(OP(=O)(Oc2ccc(C)cc2C)Oc2ccc(C)cc2C)c(C)c1`, the result in [1], in [2], in test [3], in test [5], in test [7] and in test [8] was inactive. In addition, the call in test [10], in test [11], in test [12], in test [14], in test [15] and in [16] was inactive. Besides, the compound was classed as inactive in test [17] and in test [18]. Further, the AC50 in test [4] was 25.4 µM (active); in [6], 2.33 µM (active); in [9], 0.181 µM (active); in [13], 26.2 µM (active); in test [19] it was 0.534 µM (active).
For the compound `N#Cc1cccnc1`, the compound was called inactive in test [1], in test [2], in test [3], in test [4], in [5] and in test [6]. Besides, the outcome in test [7], in [8], in [9], in test [10], in test [11] and in test [12] was inactive. In addition, the call in [13], in test [15], in test [16], in test [17], in test [18] and in [20] was inactive. Moreover, the outcome in [19] was inactive.
Consider `COCC(=O)N(c1c(C)cccc1C)[C@H](C)C(=O)OC`, for which the call in test [1], in test [2], in test [3], in test [4], in test [5] and in test [6] was inactive. The outcome in test [7], in [8], in test [10], in test [11], in test [12] and in test [13] was inactive. The call in test [14], in test [15], in [16], in [17], in test [18] and in test [19] was inactive. For the same compound, the AC50 in [9] is 27.7 µM (active).
Take `CCOP(=S)(OCC)Oc1ccc(Cl)cc1Cl`: the result in [1], in [2], in [3], in test [4], in test [5] and in [6] was inactive. Besides, the result in [7], in test [8], in [10], in test [11], in test [12] and in test [13] was inactive. The outcome in [14], in [15], in test [16], in test [17], in [18] and in test [20] was inactive. Also, the values for the AC50 in test [9] and in [19] were 3.82 µM (active) and 13.9 µM (active), respectively.
Turning to `CCOC(=O)c1ccccc1S(=O)(=O)NC(=O)Nc1nc(Cl)cc(OC)n1`, the call in test [1], in test [2], in test [3], in [4], in test [5] and in [6] was inactive. The outcome in [7], in test [8], in [10], in test [11], in test [12] and in [13] was inactive. Moreover, the compound was classed as inactive in test [14], in test [15], in [16], in test [17], in test [18] and in test [20]. Further, the outcome in [19] was inactive. Moreover, the AC50 in test [9] is 5.49 µM (active).
